# Source: PubChem BioAssay AID1159580 (chemical genetic matrix, 2015)
# The campaign covered roughly 5,500 compounds. About 2,000 (36%) were called active. Inconclusive results (about 18%) are left out. This is one part of the list. A number with no mark means an inactive call. Rule as the data show it: active = normalized growth mostly below about 0.91 (no sharp cut-off); inconclusive = no clear call, values can overlap the other calls; inactive = mostly above about 0.92.
# Assay: chemical genetic growth profiling, strain panel (AID 1159580);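 also: tested at 20 µM; growth read once vehicle control cultures reached saturation at 30 °C; 1 = growth at the plate median or of vehicle wells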
# Details: growth OD
compound,measurement,setting,value
CC(=O)OC[C@@]1(O)C[C@@]23CCC4c5ccoc5CC[C@]4(C)C2CC[C@@H]1C3 (some centres not stated),normalized growth,"S. cerevisiae deletion strains, locus YJR075W, strain HOC1, stronger effect = lower value",1.01
same,normalized growth,"S. cerevisiae deletion strains, locus YKL009W, strain mrt4, stronger effect = lower value",0.868 (active)
same,normalized growth,"S. cerevisiae deletion strains, locus YKL068W, stronger effect = lower value",0.969
same,normalized growth,"S. cerevisiae deletion strains, locus YKL085W, strain MDH1 (second series), stronger effect = lower value",0.967
same,normalized growth,"S. cerevisiae deletion strains, locus YKL085W, strain MDH1, stronger effect = lower value",0.967
same,normalized growth,"S. cerevisiae deletion strains, locus YKL160W, strain elf1, stronger effect = lower value",0.978
same,normalized growth,"S. cerevisiae deletion strains, locus YKL190W, strain CNB1, stronger effect = lower value",0.986
same,normalized growth,"S. cerevisiae deletion strains, locus YKR001C, strain vps1, stronger effect = lower value",0.942
same,normalized growth,"S. cerevisiae deletion strains, locus YKR026C, strain gcn3, stronger effect = lower value",1.01
same,normalized growth,"S. cerevisiae deletion strains, locus YKR091W, strain srl3, stronger effect = lower value",1
same,normalized growth,"S. cerevisiae deletion strains, locus YLL001W, strain dnm1, stronger effect = lower value",0.974
same,normalized growth,"S. cerevisiae deletion strains, locus YLL026W, stronger effect = lower value",1.02
same,normalized growth,"S. cerevisiae deletion strains, locus YLL041C, strain sdh2, stronger effect = lower value",1.02
same,normalized growth,"S. cerevisiae deletion strains, locus YLR027C, strain aat2, stronger effect = lower value",1.01
same,normalized growth,"S. cerevisiae deletion strains, locus YLR039C, strain RIC1, stronger effect = lower value",0.661 (active)
same,normalized growth,"S. cerevisiae deletion strains, locus YLR058C, strain SHM2, stronger effect = lower value",0.973
same,normalized growth,"S. cerevisiae deletion strains, locus YLR102C, strain apc9, stronger effect = lower value",0.973
same,normalized growth,"S. cerevisiae deletion strains, locus YLR113W, strain HOG1, stronger effect = lower value",0.901
same,normalized growth,"S. cerevisiae deletion strains, locus YLR221C, strain rsa3, stronger effect = lower value",0.968
same,normalized growth,"S. cerevisiae deletion strains, locus YLR258W, strain gsy2, stronger effect = lower value",0.99
same,normalized growth,"S. cerevisiae deletion strains, locus YLR262C, strain YPT6 (second series), stronger effect = lower value",0.817 (active)
same,normalized growth,"S. cerevisiae deletion strains, locus YLR262C, strain YPT6, stronger effect = lower value",0.624
same,normalized growth,"S. cerevisiae deletion strains, locus YLR268W, strain sec22, stronger effect = lower value",0.987
same,normalized growth,"S. cerevisiae deletion strains, locus YLR320W, strain mms22, stronger effect = lower value",0.945
same,normalized growth,"S. cerevisiae deletion strains, locus YLR330W, strain CHS5, stronger effect = lower value",0.969
same,normalized growth,"S. cerevisiae deletion strains, locus YLR342W, strain FKS1 (second series), stronger effect = lower value",0.775 (active)
same,normalized growth,"S. cerevisiae deletion strains, locus YLR342W, strain FKS1, stronger effect = lower value",1.01
same,normalized growth,"S. cerevisiae deletion strains, locus YLR357W, strain rsc2, stronger effect = lower value",0.963
same,normalized growth,"S. cerevisiae deletion strains, locus YLR370C, strain arc18, stronger effect = lower value",1
same,normalized growth,"S. cerevisiae deletion strains, locus YLR371W, strain rom2, stronger effect = lower value",0.96
same,normalized growth,"S. cerevisiae deletion strains, locus YLR384C, strain iki3, stronger effect = lower value",1.03
same,normalized growth,"S. cerevisiae deletion strains, locus YLR418C, strain cdc73, stronger effect = lower value",0.983
same,normalized growth,"S. cerevisiae deletion strains, locus YML016C, strain PPZ1, stronger effect = lower value",0.978
same,normalized growth,"S. cerevisiae deletion strains, locus YML032C, strain rad52, stronger effect = lower value",0.884 (active)
same,normalized growth,"S. cerevisiae deletion strains, locus YML120C, strain ndi1, stronger effect = lower value",1.01
same,normalized growth,"S. cerevisiae deletion strains, locus YML124C, strain tub3, stronger effect = lower value",0.98
same,normalized growth,"S. cerevisiae deletion strains, locus YMR058W, strain fet3, stronger effect = lower value",0.952
same,normalized growth,"S. cerevisiae deletion strains, locus YMR078C, strain ctf18, stronger effect = lower value",0.965
same,normalized growth,"S. cerevisiae deletion strains, locus YMR125W, strain sto1, stronger effect = lower value",0.988
same,normalized growth,"S. cerevisiae deletion strains, locus YMR129W, stronger effect = lower value",1.02
same,normalized growth,"S. cerevisiae deletion strains, locus YMR205C, strain PFK2, stronger effect = lower value",0.981
same,normalized growth,"S. cerevisiae deletion strains, locus YMR223W, strain ubp8, stronger effect = lower value",0.905
same,normalized growth,"S. cerevisiae deletion strains, locus YMR231W, strain pep5, stronger effect = lower value",1.01
same,normalized growth,"S. cerevisiae deletion strains, locus YMR263W, strain SAP30, stronger effect = lower value",0.985
same,normalized growth,"S. cerevisiae deletion strains, locus YMR307W, strain GAS1, stronger effect = lower value",0.779
same,normalized growth,"S. cerevisiae deletion strains, locus YNL067W, strain RPL9B, stronger effect = lower value",0.963
same,normalized growth,"S. cerevisiae deletion strains, locus YNL071W, strain lat1, stronger effect = lower value",0.964
same,normalized growth,"S. cerevisiae deletion strains, locus YNL128W, strain TEP1, stronger effect = lower value",0.997
same,normalized growth,"S. cerevisiae deletion strains, locus YNL153C, strain GIM3, stronger effect = lower value",0.992
same,normalized growth,"S. cerevisiae deletion strains, locus YNL183C, strain NPR1, stronger effect = lower value",0.877
same,normalized growth,"S. cerevisiae deletion strains, locus YNL209W, strain ssb2, stronger effect = lower value",1.02
same,normalized growth,"S. cerevisiae deletion strains, locus YNL233W, strain BNI4, stronger effect = lower value",0.947
same,normalized growth,"S. cerevisiae deletion strains, locus YNL248C, strain rpa49, stronger effect = lower value",0.96
same,normalized growth,"S. cerevisiae deletion strains, locus YNL250W, strain rad50, stronger effect = lower value",0.976
same,normalized growth,"S. cerevisiae deletion strains, locus YNL271C, strain bni1, stronger effect = lower value",0.975
same,normalized growth,"S. cerevisiae deletion strains, locus YNL298W, strain CLA4, stronger effect = lower value",0.891 (active)
same,normalized growth,"S. cerevisiae deletion strains, locus YNL307C, strain MCK1, stronger effect = lower value",0.778 (active)
same,normalized growth,"S. cerevisiae deletion strains, locus YNL322C, strain KRE1 (second series), stronger effect = lower value",1.03
same,normalized growth,"S. cerevisiae deletion strains, locus YNL322C, strain KRE1, stronger effect = lower value",0.997
same,normalized growth,"S. cerevisiae deletion strains, locus YNR049C, strain mso1, stronger effect = lower value",1.01
same,normalized growth,"S. cerevisiae deletion strains, locus YNR052C, strain pop2, stronger effect = lower value",0.938
same,normalized growth,"S. cerevisiae deletion strains, locus YOL006C, strain TOP1, stronger effect = lower value",1.11
same,normalized growth,"S. cerevisiae deletion strains, locus YOL012C, strain htz1",1.41
same,normalized growth,"S. cerevisiae deletion strains, locus YOL147C, strain pex11, stronger effect = lower value",0.971
same,normalized growth,"S. cerevisiae deletion strains, locus YOR001W, strain rrp6, stronger effect = lower value",0.985
same,normalized growth,"S. cerevisiae deletion strains, locus YOR061W, strain CKA2, stronger effect = lower value",0.952
same,normalized growth,"S. cerevisiae deletion strains, locus YOR069W, strain VPS5, stronger effect = lower value",0.981
same,normalized growth,"S. cerevisiae deletion strains, locus YOR070C, strain gyp1, stronger effect = lower value",1.01
same,normalized growth,"S. cerevisiae deletion strains, locus YOR080W, strain dia2, stronger effect = lower value",1.02
same,normalized growth,"S. cerevisiae deletion strains, locus YOR083W, strain WHI5, stronger effect = lower value",0.978
same,normalized growth,"S. cerevisiae deletion strains, locus YOR106W, strain vam3, stronger effect = lower value",0.998
same,normalized growth,"S. cerevisiae deletion strains, locus YOR136W, strain idh2, stronger effect = lower value",0.95
same,normalized growth,"S. cerevisiae deletion strains, locus YOR144C, strain elg1, stronger effect = lower value",0.97
same,normalized growth,"S. cerevisiae deletion strains, locus YOR184W, strain ser1, stronger effect = lower value",0.69 (active)
same,normalized growth,"S. cerevisiae deletion strains, locus YOR231W, strain MKK1, stronger effect = lower value",0.872
same,normalized growth,"S. cerevisiae deletion strains, locus YOR265W, strain rbl2, stronger effect = lower value",1.01
same,normalized growth,"S. cerevisiae deletion strains, locus YOR270C, strain vph1, stronger effect = lower value",1.21
same,normalized growth,"S. cerevisiae deletion strains, locus YOR290C, strain snf2, stronger effect = lower value",0.927
same,normalized growth,"S. cerevisiae deletion strains, locus YOR316C, strain cot1, stronger effect = lower value",0.966
same,normalized growth,"S. cerevisiae deletion strains, locus YPL051W, strain arl3, stronger effect = lower value",0.967
same,normalized growth,"S. cerevisiae deletion strains, locus YPL055C, strain LGE1, stronger effect = lower value",0.954
same,normalized growth,"S. cerevisiae deletion strains, locus YPL078C, strain atp4, stronger effect = lower value",0.931
same,normalized growth,"S. cerevisiae deletion strains, locus YPL106C, strain sse1, stronger effect = lower value",0.99
same,normalized growth,"S. cerevisiae deletion strains, locus YPL240C, strain hsp82, stronger effect = lower value",1.01
same,normalized growth,"S. cerevisiae deletion strains, locus YPL241C, strain CIN2, stronger effect = lower value",0.978
same,normalized growth,"S. cerevisiae deletion strains, locus YPL256C, strain CLN2, stronger effect = lower value",0.927
same,normalized growth,"S. cerevisiae deletion strains, locus YPR119W, strain clb2, stronger effect = lower value",0.967
same,normalized growth,"S. cerevisiae deletion strains, locus YPR141C, strain kar3, stronger effect = lower value",0.989
same,normalized growth,"S. cerevisiae deletion strains, locus YPR163C, strain tif3, stronger effect = lower value",0.962
same,normalized growth,"S. cerevisiae deletion strains, locus YPR167C, strain met16, stronger effect = lower value",0.978
same,normalized growth,"S. cerevisiae deletion strains, strain wtn01, stronger effect = lower value",0.948
same,normalized growth,"S. cerevisiae strains, strain wild type, stronger effect = lower value",0.964
